Most compounds without a hit are left out; they make up all but 3.6% or so of the library.
Mtb FBA inh = Mtb fructose-bisphosphate aldolase inhibition; 360,000 tested, 2.3% active; purified M. tuberculosis FBA, fluorescence read-out; AID 588726; inhibition, % at 1 µM; in the data active = inhibition above about 27%;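 note: 0% = vehicle and 100% = reference inhibitor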
Target sequence (P9WQA3 whole entry, looked up): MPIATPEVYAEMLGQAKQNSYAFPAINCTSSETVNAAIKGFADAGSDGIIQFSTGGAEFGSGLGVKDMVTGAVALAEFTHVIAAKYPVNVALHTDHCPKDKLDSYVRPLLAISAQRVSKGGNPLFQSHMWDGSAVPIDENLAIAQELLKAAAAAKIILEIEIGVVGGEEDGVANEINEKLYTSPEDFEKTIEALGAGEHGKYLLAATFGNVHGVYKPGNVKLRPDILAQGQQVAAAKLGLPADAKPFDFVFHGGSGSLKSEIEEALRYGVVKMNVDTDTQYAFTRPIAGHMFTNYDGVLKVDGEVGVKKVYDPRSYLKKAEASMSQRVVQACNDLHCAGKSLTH
VHR inh abs = DUSP3 (human) phosphatase inhibition; P51452; recombinant VHR phosphatase, pNPP absorbance; inhibition, % at 13.3 µM; 290,000 tested, 0.52% active; AID 1654; in the data active = inhibition above about 50%
Target sequence (P51452 whole entry, looked up): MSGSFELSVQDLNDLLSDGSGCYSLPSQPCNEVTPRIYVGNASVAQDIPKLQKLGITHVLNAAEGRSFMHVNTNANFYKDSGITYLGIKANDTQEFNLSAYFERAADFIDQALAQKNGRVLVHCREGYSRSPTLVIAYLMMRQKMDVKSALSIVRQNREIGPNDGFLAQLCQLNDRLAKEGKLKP
Mtb bLac sens = beta-lactam sensitization of Mtb H37Rv; M. tuberculosis H37Rv growth with meropenem, percent inhibition; inhibition, % at 25 µM; 330,000 tested, 0.27% active; call rule not given here;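 note: growth measured after seven days incubation then overnight dye step; 0% = bacteria only wells and 100% = bacteria with antibiotic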
Mtb hypoxia inh = inhibitors of hypoxia-regulated fluorescent reporter in Mycobacterium tuberculosis; M. tuberculosis hypoxia-regulated fluorescent reporter, fluorescence; AID 1159583; fluorescence inhibition, % (concentration not given with the values); 300,000 tested, 0.1% active; in the data active = fluorescence inhibition mostly above about 23%, no sharp cut-off; inactive = mostly below about 17%
GDH-TPI counter = inhibits GDH-TPI coupling enzymes, artifact for Mtb FBA screen; GDH-TPI coupled enzyme counterscreen, NADH absorbance; inhibition, % at 4.8 µM; 360,000 tested, 1.2% active; AID 588335; in the data active = inhibition above about 30%;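 note: 0% = DMSO wells and 100% = wells lacking the enzyme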
* hit, by the source's call; ? = inconclusive; . = no result given; + = active, no number.

SMILES | Mtb FBA inh | VHR inh abs | Mtb bLac sens | Mtb hypoxia inh | GDH-TPI counter
CCOc1ccc(NC(=O)CCC(=O)c2ccc(OC)cc2)cc1 | -3 | 38 | 96 | 4 | 16
Cc1cccn2c(=O)c3cc(C(=O)NC4CCS(=O)(=O)C4)sc3nc12 (configuration not stated) | 192* | 29 | -9 | -7 | 27
O=C(NCc1ccco1)c1sc2cc(Cl)ccc2c1Cl | 1 | -1 | 0 | -1 | 8
CC(/C=C/c1ccccc1)=NNC(=O)c1cc([N+](=O)[O-])cc([N+](=O)[O-])c1 | . | . | . | 0 | .
N#CCOc1ccc2oc(-c3ccco3)cc(=O)c2c1 | . | 2 | -5 | . | .
CCOC(=O)CCc1c(C)nc2c(c(C)nn2-c2ccc(C)cc2)c1C | 8 | -9 | 6 | -4 | 0
Cc1ccc(NC(=O)/C(=C\c2ccc3c(c2)OCO3)NC(=O)c2ccco2)cc1 | 0 | 1 | -4 | 3 | 40*
CN(C)c1ccc(CNC(=O)C2(C)Cc3c(-c4ccccc4)ccnc3O2)cc1 (configuration not stated) | -3 | . | . | . | -7
COc1cc(/C=N/NC(=O)C(=O)/C=C2\NC3(CCCC3)Cc3ccccc32)ccc1O | -8 | 0 | -1 | . | 12
CC(=O)Nc1ccc2oc(-c3ccccc3)nc2c1 | 173* | 6 | -6 | 4 | -1
O=C(N/N=C/c1c[nH]c2ccccc12)c1ccccc1Cl | -2 | 57* | -5 | . | 14
Cc1cc(=O)oc2cc(O)cc(O)c12 | 196* | . | . | . | 6
COc1ccc2c(-c3ccc(S(N)(=O)=O)cc3)c(-c3ccc(S(C)(=O)=O)cc3)sc2c1 | + | . | -4 | -2 | 12
CCc1ccc(CCC(=O)Nc2ncc(Cc3ccccc3Cl)s2)o1 | 0 | 60* | 4 | 0 | 11
COc1ccc(CNC(=O)Cn2nc(C)n3cccc3c2=O)cc1 | -1 | 3 | -11 | -6 | 4
CCn1cc(/C=C(\NC(=O)c2ccccc2F)C(=O)NCCN2CCOCC2)c2ccccc21 | -6 | 35 | -4 | 11 | 33*
CC1CN(C(C)CO)C(=O)c2cc(NC(=O)c3ccncc3)ccc2OC1CN(C)C(=O)Nc1ccccc1 (configuration not stated) | . | . | . | 4 | .
O=C(/C=C/c1ccc(-c2cccc([N+](=O)[O-])c2)o1)N1CCOCC1 | 0 | 1 | 3 | -1 | 38*
CON=Cc1ccc(N2CCN(C(=O)c3ccc(Cl)cc3Cl)CC2)c([N+](=O)[O-])c1 | . | . | . | 0 | .
COc1cc(C=NNc2ccc([N+](=O)[O-])cc2)ccc1OCC(=O)Nc1ccc(C)c(C)c1 | . | . | . | -3 | .
COc1ccccc1-c1nnc2n1N=C(c1ccc(O)c(O)c1)CS2 | -5 | 10 | 4 | 3 | 36*
Cn1cncc1C#Cc1ccc2cc(CCCO)oc(=O)c2c1 | 47* | . | 0 | 9 | 34*
Cc1ccc(C(=O)NC2CC3CCCC(C2)N3Cc2ccccc2)cc1 (configuration not stated) | 1 | 53* | -7 | 9 | -11
CCOC(=O)c1cc2ccc3ccccc3c2oc1=O | + | 34 | 7 | 7 | 8
Brc1ccccc1OCCCCn1cnc2ccccc21 | -2 | 30 | 80 | 8 | -1
SMILES | Mtb FBA inh | VHR inh abs | Mtb bLac sens | Mtb hypoxia inh | GDH-TPI counter
Cc1cc2nc(-c3ccc[nH]c3=O)[nH]c2cc1C | + | 40 | 8 | 3 | 26
O=C(Nc1ccc2nc(-c3ccc(Br)o3)[nH]c2c1)c1cccs1 | 1 | 31 | 4 | . | 32*
O=C(O)C1=CC(c2csc3ccccc23)CC(OCc2ccc(CO)cc2)O1 (configuration not stated) | . | . | . | 6 | .
CC(=O)Nc1cccc(-c2ccnc3c2CC(C(=O)Nc2ccc4c(c2)OCO4)O3)c1 (configuration not stated) | -4 | . | . | . | 4
O=C(Nc1ccc(S(=O)(=O)NC2=NCCCCC2)cc1)c1cccs1 | -1 | . | 0 | 30* | 1
COc1ccc(/C=C(\C#N)C(=O)NCc2ccccc2)cc1 | -2 | -2 | 4 | 4 | 40*
Cc1cc2c(C)cc(=O)oc2c2c1NCCC2 | + | -7 | 1 | 3 | 2
COc1ccc(NC=CC(=O)c2ccc(Oc3ncccn3)cc2)cc1 | . | . | . | 11 | .
N=c1c(C(=O)NC2CCCCC2)cc2c(=O)n3ccccc3nc2n1CC1CCCO1 (configuration not stated) | + | -4 | -5 | -17 | 6
O=C(/C=C/c1ccc(OC(F)F)cc1)Nc1cccc(S(=O)(=O)NC2=NCCCCC2)c1 | -1 | 1 | -2 | 3 | 1
Cc1ccc(C(=O)Oc2ccc3ccc(=O)oc3c2)cc1 | 22 | 17 | 38 | -12 | 13
Cc1ccc(C=NNc2ccc(C(=O)O)cc2)o1 | . | . | . | 13 | .
CC1CN(CC(=NO)C23CC4CC(CC(C4)C2)C3)CC(C)O1 (configuration not stated) | . | . | . | 16 | .
C=C1C(=O)OC2C1C(OC(=O)CC(=O)OC1CC(C)C3C=CC(=O)[C@@]3(C)C3OC(=O)C(=C)C13)CC(C)C1C=CC(=O)[C@]12C (some centres not stated) | . | . | . | 21 | .
COc1ccc(C2=CC(=O)C[C@H](c3ccc(OC)c(OC)c3)C2)cc1 | -3 | . | 42 | . | 30
Cc1ccc2oc(=O)c3cc(C(=O)NCCCN4CCCC(C)C4)sc3c2c1 (configuration not stated) | 5 | 51* | 0 | 2 | 27
Cc1cccn2c(=O)c(/C=C(\C#N)C(N)=O)c(N3CCN(Cc4ccc5c(c4)OCO5)CC3)nc12 | 33* | 13 | 9 | . | 16
O=C(O)c1cc(NN=Nc2ccc(Br)cc2)cc([N+](=O)[O-])c1 | -1 | -19 | 19 | . | 31*
CC1CC2C3CCC4=CC(=O)C=C[C@]4(C)[C@@]3(F)C(O)C[C@]2(C)[C@@]1(O)C(=O)COP(=O)(O)O (some centres not stated) | . | . | . | 12 | .
COc1ccc(C(=O)Oc2ccc(C=NNC(=O)c3cccnc3)cc2OC)cc1 | . | . | . | 6 | .
Cc1sc2ncn(CC(=O)NCCCN3CCC(C)CC3)c(=O)c2c1S(=O)(=O)N1CCC(C)CC1 | 2 | 60* | 6 | -1 | -6
CCOC(=O)CCc1c(C)c2ccc(OCC)c(C)c2oc1=O | . | 0 | -1 | 5 | .
CN(Cc1ccccc1)C(=O)COC(=O)Cc1ccc(Cl)cc1 | -3 | . | 15 | 14 | 1
O=C(c1cc2c(s1)-c1ccccc1OC2)N1CCN(c2ccccn2)CC1 | 17 | 40 | 4 | . | 14
O=C(NN=Cc1cn[nH]c1-c1ccccc1)c1cccs1 | . | . | . | 14 | .
O=C(c1ccccc1)c1coc2ccc(O)c(CN3CCOCC3)c12 | 3 | -12 | -2 | 5 | -2
O=C(NC1CC1)c1cccc(-c2cncc3nccn23)c1 | 185* | . | . | . | 16
CCOC(=O)N1CCC(N2C(=O)c3ccccc3C2Nc2ccc3c(c2)OCCO3)CC1 (configuration not stated) | 0 | 11 | ? | . | -3
